Sampled rows, rich in hits. Any-hit rate of the full collection: about 3.4%.
PAFAH1B2 FP inh – inhibitors of human PAFAH1B2. recombinant PAFAH1B2, FP-rhodamine activity probe, fluorescence polarization. inhibition, % at 3.39 µM. 340,000 tested, 1.2% active. AID 492953;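 active = inhibition above the mean of all tested compounds plus 3 SD, cut at about 24% in these data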;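 also: 0% = enzyme with DMSO and 100% = wells lacking PAFAH1B2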
Target sequence (P68402 whole entry, looked up): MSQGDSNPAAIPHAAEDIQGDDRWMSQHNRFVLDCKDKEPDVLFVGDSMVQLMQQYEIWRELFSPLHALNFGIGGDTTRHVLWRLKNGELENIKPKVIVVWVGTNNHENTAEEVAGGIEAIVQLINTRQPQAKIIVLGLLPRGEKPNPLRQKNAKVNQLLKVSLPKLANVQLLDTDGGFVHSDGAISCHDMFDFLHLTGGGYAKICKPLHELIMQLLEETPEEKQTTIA
PP5 primary – PP5 (human) phosphatase inhibition; inhibition, % at 6.7 µM; 320,000 tested, 0.18% active; purified PP5c, OMFP substrate fluorescence;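 active = inhibition above the campaign's mean inhibition across all tested compounds plus 3 SD, cut at about 9.5% in these data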;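 also: 0% = DMSO only and 100% = 100 µM cantharidin control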
pPAFAH FP inh – pPAFAH (human) enzyme inhibition; AID 463082; recombinant pPAFAH, FP-rhodamine probe fluorescence polarization; 330,000 tested, 1.5% active; inhibition, % at 3.39 µM; Q13093;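 active = inhibition above the mean inhibition across the screen plus 3 SD, cut at about 25% in these data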;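 also: inhibitors block binding of the rhodamine activity-based probe so polarization drops; 0% = enzyme with DMSO and 100% = wells lacking pPAFAH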
Target sequence (Q13093 whole entry, looked up): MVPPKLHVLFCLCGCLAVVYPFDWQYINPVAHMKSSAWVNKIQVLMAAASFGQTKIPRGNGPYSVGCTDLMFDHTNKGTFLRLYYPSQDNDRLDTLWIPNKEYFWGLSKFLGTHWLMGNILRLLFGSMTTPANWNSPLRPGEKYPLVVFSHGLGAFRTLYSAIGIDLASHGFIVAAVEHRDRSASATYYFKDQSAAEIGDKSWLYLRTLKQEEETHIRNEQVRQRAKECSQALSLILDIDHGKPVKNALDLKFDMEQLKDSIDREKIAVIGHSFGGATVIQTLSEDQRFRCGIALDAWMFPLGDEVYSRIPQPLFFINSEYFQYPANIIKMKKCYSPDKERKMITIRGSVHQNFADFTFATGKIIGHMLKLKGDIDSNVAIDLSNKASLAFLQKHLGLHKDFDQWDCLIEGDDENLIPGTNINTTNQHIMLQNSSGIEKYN
PP1 inh – blocks human PP1-alpha phosphatase, a PP5 counter-screen | 320,000 tested, 0.9% active | P62136 | inhibition, % at 6.7 µM | AID 2235 | purified PP1alpha, OMFP fluorescence;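 active = inhibition above the mean inhibition of all tested compounds plus 3 SD, computed separately for each screening campaign, cut at about 15% in these data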
PAFAH1B3 inh – blocks human PAF acetylhydrolase 1B catalytic subunit 3; Q15102; recombinant PAFAH1B3, FP-rhodamine probe, fluorescence polarization; inhibition, % at 3.39 µM; 340,000 tested, 0.28% active;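 active = inhibition above the screen-wide average of all tested compounds plus 3 SD, cut at about 25% in these data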;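 also: 0% = enzyme with DMSO only and 100% = wells lacking PAFAH1B3 protein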
PAFAH2 FP inh – PAFAH2 (human) inhibition. Q99487. recombinant PAFAH2, FP-rhodamine activity probe, fluorescence polarization. inhibition, % at 3.39 µM. 340,000 tested, 0.99% active. AID 492956;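 active = inhibition above the mean over all tested compounds plus 3 SD, cut at about 30% in these data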;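 also: inhibitors block probe labeling of enzyme so polarization drops; 0% = enzyme with DMSO and 100% = wells lacking PAFAH2 protein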
PAFAH2 FP conf – confirmation of human PAFAH2 inhibitors. inhibition, % at 3.39 µM. recombinant PAFAH2, FP-rhodamine activity probe, fluorescence polarization. shares compounds with PAFAH2 FP inh. 2,300 tested, 65% active;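 active = mean inhibition over three repeats above a set limit taken from the earlier primary screen, cut at about 30% in these data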;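 also: inhibitor blocks binding of rhodamine activity probe so polarization falls; 0% = enzyme with DMSO and 100% = wells lacking PAFAH2 protein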
The depositor's hits bear a star; . = not tested or not shown.

SMILES | PAFAH1B2 FP inh | PP5 primary | pPAFAH FP inh | PP1 inh | PAFAH1B3 inh | PAFAH2 FP inh | PAFAH2 FP conf
N/C(Cc1ccc(Cl)cc1Cl)=N\OC(=O)c1ccccc1 | 5 | 0 | 2 | -3 | 5 | 78* | 78*
COC(=O)CC(NC(=O)CN1CCN(c2ccc(F)cc2)CC1)c1cccc(F)c1 (stereo unspecified) | 3 | 0 | 0 | -1 | 4 | -5 | .
COC(=O)c1cc(NS(=O)(=O)c2cccs2)cc(NS(=O)(=O)c2cccs2)c1 | 3 | . | . | . | 7 | 32* | 13
Cc1cccc(C)c1NC(=O)CN(C)C(=O)c1ccc(NS(=O)(=O)c2ccc3[nH]c(=O)[nH]c3c2)cc1 | 4 | -1 | 3 | -3 | 11 | 2 | .
CC[C@@]1(C(=O)OC)N[C@H](CN(C)C(=O)Nc2ccc(OC)cc2)[C@@H]2C(=O)N(Cc3ccccc3)C(=O)[C@@H]21 | 0 | . | 2 | . | 9 | 5 | .
CN(C)CCCN1C(=O)c2cccc3c([N+](=O)[O-])ccc(c23)C1=O | 9 | -1 | 5 | -5 | 21 | 4 | .
O=C(O)c1cc(-c2ccc(/C=C3/SC(=S)N(Cc4ccccc4)C3=O)o2)ccc1Cl | 3 | . | . | . | 3 | 34* | 26
O=C1N[C@@H](Cc2ccccc2)C(=O)N2[C@@H]3N(S(=O)(=O)c4ccccc4)c4ccccc4[C@]3(Br)C[C@@H]12 | -1 | 0 | 3 | -2 | 5 | -6 | .
O=C1CCNCCN1[C@H](CO)c1ccccc1 | 0 | -1 | 1 | -4 | 2 | -2 | .
CC1=NOC(=O)/C1=C\c1ccc(-c2ccc(Cl)c(C(=O)O)c2)o1 | 5 | . | . | . | 19 | 49* | 33*
CCCn1c(C(O)c2cccc(OC)c2)nc2ccccc21 (stereo unspecified) | 0 | . | . | . | 8 | 1 | .
CC(NS(=O)(=O)c1ccc(Cl)c(Cl)c1)C(=O)OCC(=O)Nc1ccc2c(c1)OCO2 (stereo unspecified) | 3 | 2 | 11 | 1 | 5 | 31* | 24
O=C(N=Nc1c(O)[nH]c2ccccc12)c1ccccc1NS(=O)(=O)c1cccs1 | -4 | 5 | 9 | -1 | 3 | 11 | .
COc1cc(C(=O)OCC(=O)N2CCCCC2C)ccc1OCc1c(C)noc1C (stereo unspecified) | 2 | -1 | 5 | 0 | 1 | 32* | 13
O=C(COC(=O)CC1CCCC1)Nc1ccc(Cl)cc1 | 1 | . | . | . | -2 | 80* | 74*
NS(=O)(=O)c1cccc(NC(=O)COC(=O)c2ccccc2C(=O)c2ccccc2)c1 | -3 | 1 | 8 | -4 | -4 | 54* | 51*
O=C(Cn1c(=O)sc2ccccc21)Nc1ccc(O)cc1 | 4 | 1 | -5 | 2 | 10 | 31* | 29
CCN(CC)S(=O)(=O)c1ccc2c(c1)nc(CCC(=O)OCC(=O)Nc1cc(Cl)cc(Cl)c1)n2C | -4 | 7 | 6 | 1 | -15 | 73* | 84*
CC(C)N(C(=O)c1nn(C)c2c1CSc1ccccc1-2)C1CCCCC1 | 16 | 1 | 6 | 0 | 8 | 4 | .
COC(=O)c1ccc(C23CC4(C2)[C@H](CN(Cc2cccnc2)[C@@H]4c2ccccc2)C3c2ccccc2)cc1 (stereo partly specified) | -1 | 3 | 3 | 8 | -15 | -6 | .
CCCC(=O)NC(c1ccccc1OC)c1ccc2cccnc2c1O (stereo unspecified) | 4 | -1 | 11 | -3 | 12 | 4 | .
O=C(Cc1ccccc1F)Nc1cccc(S(=O)(=O)N2CCOCC2)c1 | 4 | . | 1 | . | 11 | 6 | .
Cn1cccc1C(=O)NC(=O)COC(=O)c1ccc(O)cc1 | 0 | 2 | -2 | 0 | 2 | 52* | 45*
CC(CC(=O)N(CCC1=CCCCC1)c1c(N)n(Cc2ccccc2)c(=O)[nH]c1=O)c1ccccc1 (stereo unspecified) | 5 | 2 | 4 | -2 | 5 | 3 | .
CCCc1nc2c(sc3nc4c(cc32)COC(C)(C)C4)c(=O)n1CCN(CC)CC | 1 | 0 | 1 | -5 | 2 | 8 | .
SMILES | PAFAH1B2 FP inh | PP5 primary | pPAFAH FP inh | PP1 inh | PAFAH1B3 inh | PAFAH2 FP inh | PAFAH2 FP conf
CC(=O)c1c(C)[nH]c(C(=O)OCC(=O)Nc2cccc(S(=O)(=O)N(C)C)c2)c1C | 11 | -1 | -5 | -5 | 9 | 31* | 31*
Cc1ccc(S(=O)(=O)N2CCOCC2)cc1NC(=O)COC(=O)c1ccc2c(c1)OCCO2 | 2 | 1 | 12 | -4 | -7 | 70* | 59*
CC1CCCC(C)N1C(=O)COC(=O)C1CCN(S(=O)(=O)c2ccc3c(c2)OCCO3)CC1 (stereo unspecified) | 2 | -1 | 6 | -5 | 4 | 2 | .
Cc1ccccc1C(=O)OCn1nnc2ccccc2c1=O | 7 | -2 | 7 | 2 | 3 | 9 | .
COc1ccc(C(=O)OCn2nnc3ccccc3c2=O)cc1 | 8 | -1 | -2 | 3 | -4 | 43* | 37*
CCN(c1ccccc1)S(=O)(=O)c1ccc(OC)c(NC(=O)Cc2ccccc2OC)c1 | 0 | 3 | 1 | 2 | 7 | 30* | 16
O=C(COC(=O)c1cc(S(=O)(=O)N2CCOCC2)ccc1O)Nc1cc(S(=O)(=O)N2CCCC2)ccc1Cl | 8 | 3 | -2 | 0 | 8 | 77* | 76*
CC[n+]1c(/C=C/Nc2ccccc2)sc2ccccc21 | -11 | 3 | -13 | 0 | -5 | -25 | .
CCOc1ccc(NC(=O)c2ccc(F)cc2F)cc1 | 2 | 0 | -1 | 7 | 1 | 5 | .
C=CCN=C(NC#N)SCc1ccccc1 | 0 | -3 | 0 | -4 | 3 | 11 | .
COc1cc(/C=C/C(=O)OCC(=O)NC(C)c2ccccc2)cc(OC)c1OC (stereo unspecified) | 3 | . | 5 | . | 8 | 31* | 14
Cc1ccc(S(=O)(=O)N2CCOCC2)cc1C(=O)OCCOc1cccc(Cl)c1 | 6 | 0 | 19 | -2 | 0 | 0 | .
Cc1ccc(S(=O)(=O)N2CCOCC2)cc1NC(=O)COC(=O)c1ccc2c(c1)OCO2 | -1 | -2 | 1 | 5 | -4 | 64* | 52*
CCOC(=O)Nc1nc(-c2ccccc2)c(C(=O)c2ccccc2)s1 | 11 | 5 | 4 | 0 | 10 | 41* | 42*
O=C(O)c1ccc(CNC(=O)c2ccccc2NC(=O)c2ccc([N+](=O)[O-])cc2)cc1 | 4 | -2 | 2 | -2 | 4 | 38* | 30*
CCOc1ccc(NC(=O)COC(=O)C2C3CC4OC(=O)C2C4C3)cc1 (stereo unspecified) | 1 | 0 | -2 | -3 | 2 | 47* | 40*
COc1ccc(CCN(C)C(=O)c2cc(=O)c3ccccc3o2)cc1OC | 5 | -3 | -1 | -8 | 5 | 3 | .
CC(NC(=O)COC(=O)/C=C/c1ccc(Cl)cc1)c1ccccc1 (stereo unspecified) | 9 | 0 | 3 | -3 | 7 | 31* | 21
COc1cc(/C=C2\C(=O)ON=C2c2ccccc2)cc(Cl)c1O | 0 | -4 | 2 | -3 | -8 | 33* | 47*
